Legend:
Assay in all cases: log2 ratio of Biotin-Ahx-Ub-VS probe labelling (fragment/DMSO); higher = less target engagement (more negative = stronger competition), active = hit call of the paper (q ≤ 0.05, log2 ratio ≤ -1)
Conditions in all cases: compound concentration: 200 uM; treatment time: 3 h
OTUD6B = molecular target: T1, OTUD6B (UniProt Q8N6M0)
T1 sequence (whole entry): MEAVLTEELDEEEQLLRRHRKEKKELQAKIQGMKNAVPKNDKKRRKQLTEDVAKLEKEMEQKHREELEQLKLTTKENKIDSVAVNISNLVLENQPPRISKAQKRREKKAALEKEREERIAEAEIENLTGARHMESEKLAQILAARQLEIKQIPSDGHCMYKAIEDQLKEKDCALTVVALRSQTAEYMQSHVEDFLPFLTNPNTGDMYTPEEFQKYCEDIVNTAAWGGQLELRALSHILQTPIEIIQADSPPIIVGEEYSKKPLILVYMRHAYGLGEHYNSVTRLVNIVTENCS
Procedure, shortened: (§1)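 Labelling with Biotin-Ahx-Ub-VS (0.5 µM final, 1 h) followed a 3 h triplicate treatment of HEK293T lysate (495 µg per sample, Tris/CHAPS/IGEPAL buffer with protease inhibitors) with fragment at 200 µM or vehicle. Labelled DUBs were NeutrAvidin-enriched, digested with LysC and trypsin, and run by diaPASEF LC-MS/MS. The values, average log2 fragment/vehicle ratios by unpaired t-test, come from global-median-normalised Spectronaut label-free quantities. Proteins with ≥2 unique peptides were used.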

OTUD7B = molecular target: T2, OTUD7B (UniProt Q6GQQ9)
T2 sequence (whole entry): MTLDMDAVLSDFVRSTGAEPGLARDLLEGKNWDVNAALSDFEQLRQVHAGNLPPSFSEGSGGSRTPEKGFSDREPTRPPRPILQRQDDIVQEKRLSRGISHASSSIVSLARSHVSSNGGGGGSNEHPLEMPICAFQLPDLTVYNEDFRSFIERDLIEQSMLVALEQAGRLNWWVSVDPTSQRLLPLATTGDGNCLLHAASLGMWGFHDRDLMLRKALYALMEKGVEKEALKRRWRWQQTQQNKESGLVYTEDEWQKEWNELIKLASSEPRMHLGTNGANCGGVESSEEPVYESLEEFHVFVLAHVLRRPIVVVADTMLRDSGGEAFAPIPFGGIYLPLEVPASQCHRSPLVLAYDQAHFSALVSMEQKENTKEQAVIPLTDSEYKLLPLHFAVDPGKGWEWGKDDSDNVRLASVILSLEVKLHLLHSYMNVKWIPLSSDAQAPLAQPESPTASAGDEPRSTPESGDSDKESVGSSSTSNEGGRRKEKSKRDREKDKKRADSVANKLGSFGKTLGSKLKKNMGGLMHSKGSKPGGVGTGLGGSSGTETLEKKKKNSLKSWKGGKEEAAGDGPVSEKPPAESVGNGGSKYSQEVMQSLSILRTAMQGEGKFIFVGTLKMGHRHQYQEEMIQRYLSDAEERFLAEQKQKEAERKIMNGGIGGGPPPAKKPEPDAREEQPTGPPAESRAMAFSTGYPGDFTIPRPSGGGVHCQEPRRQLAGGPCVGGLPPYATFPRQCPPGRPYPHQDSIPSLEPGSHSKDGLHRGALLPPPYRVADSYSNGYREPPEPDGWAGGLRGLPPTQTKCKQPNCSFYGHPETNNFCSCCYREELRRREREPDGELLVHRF
Procedure, shortened: as §1

PRPF8 = PRPF8 (UniProt Q6P2Q9)
Procedure, shortened: as §1

PSMD7 = molecular target: T3, PSMD7 (UniProt P51665)
T3 sequence (whole entry): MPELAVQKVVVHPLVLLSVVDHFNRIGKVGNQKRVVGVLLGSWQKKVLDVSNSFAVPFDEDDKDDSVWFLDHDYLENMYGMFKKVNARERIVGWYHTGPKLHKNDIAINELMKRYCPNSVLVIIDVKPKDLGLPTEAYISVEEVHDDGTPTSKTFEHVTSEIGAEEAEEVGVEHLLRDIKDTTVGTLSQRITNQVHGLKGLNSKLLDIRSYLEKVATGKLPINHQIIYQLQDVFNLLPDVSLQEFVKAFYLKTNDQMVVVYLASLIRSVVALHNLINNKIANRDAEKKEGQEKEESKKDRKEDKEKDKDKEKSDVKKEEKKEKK
Procedure, shortened: as §1

UCHL1 = UCHL1 (UniProt P09936)
Procedure, shortened: as §1

UCHL3 = molecular target: T4, UCHL3 (UniProt P15374)
T4 sequence (whole entry): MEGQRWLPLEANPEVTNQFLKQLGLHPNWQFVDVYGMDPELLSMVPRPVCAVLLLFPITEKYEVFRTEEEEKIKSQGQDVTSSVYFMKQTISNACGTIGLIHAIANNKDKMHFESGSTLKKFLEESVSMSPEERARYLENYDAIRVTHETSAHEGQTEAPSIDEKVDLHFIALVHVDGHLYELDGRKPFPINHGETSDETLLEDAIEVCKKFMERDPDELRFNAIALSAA
Procedure, shortened: as §1

UCHL5 = molecular target: T5, UCHL5 (UniProt Q9Y5K5)
T5 sequence (whole entry): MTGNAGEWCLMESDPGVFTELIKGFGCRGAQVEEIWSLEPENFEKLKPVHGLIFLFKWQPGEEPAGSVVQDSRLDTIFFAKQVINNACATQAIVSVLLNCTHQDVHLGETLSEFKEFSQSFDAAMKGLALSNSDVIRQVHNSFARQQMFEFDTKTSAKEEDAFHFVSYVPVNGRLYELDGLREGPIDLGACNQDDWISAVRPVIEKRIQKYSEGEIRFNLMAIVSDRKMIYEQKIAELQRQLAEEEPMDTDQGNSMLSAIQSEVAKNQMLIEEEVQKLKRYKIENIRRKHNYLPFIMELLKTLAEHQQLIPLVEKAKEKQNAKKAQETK
Procedure, shortened: as §1

USP10 = USP10 (UniProt Q14694)
Procedure, shortened: as §1

USP15 = molecular target: T6, USP15 (UniProt Q9Y4E8)
T6 sequence (whole entry): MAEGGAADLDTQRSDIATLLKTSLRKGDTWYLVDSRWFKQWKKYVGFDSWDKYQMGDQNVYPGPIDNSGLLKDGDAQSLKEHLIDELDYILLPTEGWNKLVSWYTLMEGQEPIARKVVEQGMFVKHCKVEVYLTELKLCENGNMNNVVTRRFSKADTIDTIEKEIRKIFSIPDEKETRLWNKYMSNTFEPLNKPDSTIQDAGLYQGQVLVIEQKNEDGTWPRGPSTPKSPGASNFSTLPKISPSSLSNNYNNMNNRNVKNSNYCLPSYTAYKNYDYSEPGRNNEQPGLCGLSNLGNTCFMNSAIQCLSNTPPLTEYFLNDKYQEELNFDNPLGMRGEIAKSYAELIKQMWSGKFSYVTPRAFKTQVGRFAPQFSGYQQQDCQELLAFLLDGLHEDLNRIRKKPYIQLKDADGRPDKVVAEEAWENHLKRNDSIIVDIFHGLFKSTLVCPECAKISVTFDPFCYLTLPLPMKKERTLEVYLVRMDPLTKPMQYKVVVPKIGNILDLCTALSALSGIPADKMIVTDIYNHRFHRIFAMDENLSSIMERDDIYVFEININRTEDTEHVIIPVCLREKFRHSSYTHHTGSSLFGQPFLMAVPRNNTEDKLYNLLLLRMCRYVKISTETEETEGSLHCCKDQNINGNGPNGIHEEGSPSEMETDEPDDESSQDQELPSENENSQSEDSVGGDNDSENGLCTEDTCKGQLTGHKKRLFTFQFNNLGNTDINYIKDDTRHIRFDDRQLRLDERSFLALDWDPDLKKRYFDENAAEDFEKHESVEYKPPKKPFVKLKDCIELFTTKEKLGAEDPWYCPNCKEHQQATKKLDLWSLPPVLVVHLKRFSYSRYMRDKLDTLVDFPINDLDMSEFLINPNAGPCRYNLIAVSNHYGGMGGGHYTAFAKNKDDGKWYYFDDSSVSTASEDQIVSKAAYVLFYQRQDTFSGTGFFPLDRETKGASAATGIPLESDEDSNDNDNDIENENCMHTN
Procedure, shortened: as §1

USP16 = USP16 (UniProt Q9Y5T5)
Procedure, shortened: as §1

Measured: log2 ratio of Biotin-Ahx-Ub-VS probe labelling

USP16, sequence (Q9Y5T5 whole entry, looked up): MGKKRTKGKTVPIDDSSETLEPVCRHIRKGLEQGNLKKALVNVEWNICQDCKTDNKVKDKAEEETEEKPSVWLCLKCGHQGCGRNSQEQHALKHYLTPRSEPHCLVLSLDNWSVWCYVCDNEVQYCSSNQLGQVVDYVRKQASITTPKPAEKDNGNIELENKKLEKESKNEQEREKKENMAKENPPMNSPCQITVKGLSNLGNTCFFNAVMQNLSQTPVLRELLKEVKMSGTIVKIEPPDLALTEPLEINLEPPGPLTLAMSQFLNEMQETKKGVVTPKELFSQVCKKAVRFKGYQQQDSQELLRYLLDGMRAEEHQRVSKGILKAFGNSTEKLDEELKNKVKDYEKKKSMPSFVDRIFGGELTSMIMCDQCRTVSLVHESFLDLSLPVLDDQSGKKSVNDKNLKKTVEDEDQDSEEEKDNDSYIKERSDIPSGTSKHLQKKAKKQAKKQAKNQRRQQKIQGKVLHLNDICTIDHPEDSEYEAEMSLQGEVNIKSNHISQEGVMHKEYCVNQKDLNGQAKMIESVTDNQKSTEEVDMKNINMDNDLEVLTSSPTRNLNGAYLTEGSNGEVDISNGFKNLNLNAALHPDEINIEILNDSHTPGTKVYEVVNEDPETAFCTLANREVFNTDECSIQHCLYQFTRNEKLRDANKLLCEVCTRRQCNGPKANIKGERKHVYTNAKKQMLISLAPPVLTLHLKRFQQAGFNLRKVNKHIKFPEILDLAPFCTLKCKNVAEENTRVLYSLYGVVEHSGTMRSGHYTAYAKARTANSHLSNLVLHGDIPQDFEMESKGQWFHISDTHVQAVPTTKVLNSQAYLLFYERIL
UCHL1, sequence (P09936 whole entry, looked up): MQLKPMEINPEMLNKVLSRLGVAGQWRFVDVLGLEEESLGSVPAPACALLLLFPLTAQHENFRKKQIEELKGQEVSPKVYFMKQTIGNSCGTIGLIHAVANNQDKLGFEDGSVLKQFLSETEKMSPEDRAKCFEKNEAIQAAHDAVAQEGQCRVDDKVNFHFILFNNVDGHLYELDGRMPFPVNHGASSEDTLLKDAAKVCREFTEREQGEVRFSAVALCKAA
USP10, sequence (Q14694 whole entry): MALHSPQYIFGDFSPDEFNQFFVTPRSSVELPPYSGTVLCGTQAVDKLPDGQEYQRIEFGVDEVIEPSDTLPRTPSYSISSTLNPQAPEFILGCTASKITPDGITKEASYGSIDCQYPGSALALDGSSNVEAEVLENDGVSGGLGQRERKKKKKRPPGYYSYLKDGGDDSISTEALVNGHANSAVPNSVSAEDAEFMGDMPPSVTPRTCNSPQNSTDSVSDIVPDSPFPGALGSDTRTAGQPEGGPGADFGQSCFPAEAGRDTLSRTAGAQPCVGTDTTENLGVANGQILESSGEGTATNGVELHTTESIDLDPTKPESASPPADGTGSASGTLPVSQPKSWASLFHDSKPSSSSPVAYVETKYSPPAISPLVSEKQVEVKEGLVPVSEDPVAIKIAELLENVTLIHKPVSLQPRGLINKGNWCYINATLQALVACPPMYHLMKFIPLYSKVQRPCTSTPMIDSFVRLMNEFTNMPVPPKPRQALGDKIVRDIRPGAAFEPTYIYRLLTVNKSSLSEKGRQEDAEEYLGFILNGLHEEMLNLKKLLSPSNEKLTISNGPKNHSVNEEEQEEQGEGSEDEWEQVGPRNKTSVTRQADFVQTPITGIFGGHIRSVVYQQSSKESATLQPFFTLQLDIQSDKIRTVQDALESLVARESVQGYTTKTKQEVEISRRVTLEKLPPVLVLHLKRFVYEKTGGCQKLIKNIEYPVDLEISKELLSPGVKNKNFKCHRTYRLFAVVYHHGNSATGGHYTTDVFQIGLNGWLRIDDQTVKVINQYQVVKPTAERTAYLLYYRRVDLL

Cc1ccc(CC(NC(=O)CCl)c2ccccn2)cc1.Cl (stereo not given)
inactive: OTUD6B 0.0158 | OTUD7B -0.295 | PRPF8 0.0556 | PSMD7 -0.125 | UCHL1 -0.621 | UCHL3 0.459 | UCHL5 0.179 | USP10 -0.00276 | USP15 0.0178 | USP16 0.0921

Cc1cccn2cc(CCNC(=O)CCl)nc12.Cl
active: UCHL1 -1.98
inactive: OTUD6B -0.414 | OTUD7B -0.338 | PRPF8 0.19 | PSMD7 -0.207 | UCHL3 0.136 | UCHL5 -0.00232 | USP10 -0.0824 | USP15 -0.191 | USP16 -0.607

O=C(CCl)NC1(c2ccc3c(c2)OCCO3)CCCC1
active: UCHL1 -1.32
inactive: OTUD6B -0.0936 | OTUD7B -0.638 | PRPF8 -0.154 | PSMD7 -0.208 | UCHL3 -0.106 | UCHL5 -0.537 | USP10 -0.203 | USP15 -0.213 | USP16 -0.316

O=C(CCl)N1CCOC(c2cccc(F)c2)C1 (stereo not given)
inactive: OTUD6B -0.268 | PRPF8 -0.107 | PSMD7 -0.115 | UCHL3 0.156 | UCHL5 -0.463 | USP10 -0.284 | USP15 -0.387 | USP16 0.0465
active: OTUD7B -1.75 | UCHL1 -1.68

Cc1nc(CN2CCN(C(=O)CCl)CC2)cs1
active: UCHL1 -1.72
inactive: OTUD6B -0.238 | OTUD7B -0.265 | PRPF8 0.211 | PSMD7 -0.333 | UCHL3 -0.051 | UCHL5 -0.0894 | USP10 -0.0627 | USP15 -0.32 | USP16 -0.55

CC(NC(=O)CCl)c1cccc2ccccc12 (stereo not given)
inactive: OTUD6B -0.00256 | PRPF8 -0.109 | PSMD7 0.0463 | UCHL5 -0.585 | USP10 -0.00367 | USP15 -0.21 | USP16 0.303
active: OTUD7B -1.46 | UCHL1 -1.35 | UCHL3 -1.96

COc1ccc(-c2csc(NC(=O)CCl)n2)cc1
inactive: OTUD6B -0.417 | OTUD7B -0.639 | PRPF8 0.0611 | PSMD7 -0.221 | UCHL3 -0.274 | USP10 -0.17 | USP15 -0.394 | USP16 -0.287
active: UCHL1 -1.27 | UCHL5 -3.29

Cl.O=C(CCl)NCCc1ncc(F)cc1F
active: UCHL1 -1.7
inactive: OTUD6B -0.346 | OTUD7B -0.663 | PRPF8 -0.0362 | PSMD7 -0.45 | UCHL3 0.191 | UCHL5 -0.376 | USP10 -0.075 | USP15 -0.3 | USP16 -0.0122

O=C(CCl)NCc1ccc2c(c1)OCO2
active: UCHL1 -1.36
inactive: OTUD6B 0.00826 | OTUD7B -0.843 | PRPF8 -0.215 | PSMD7 -0.228 | UCHL3 -0.0636 | UCHL5 -0.325 | USP10 -0.00649 | USP15 -0.0739 | USP16 0.0675

O=C(CCl)N1CCCC1c1ccsc1 (stereo not given)
active: UCHL1 -1.81
inactive: OTUD6B -0.452 | OTUD7B -0.521 | PRPF8 0.0505 | PSMD7 -0.39 | UCHL3 -0.121 | UCHL5 -0.228 | USP10 -0.161 | USP15 -0.548 | USP16 -0.254

Cc1ccn2cc(CNC(=O)CCl)nc2c1.Cl
inactive: OTUD6B -0.283 | OTUD7B -0.682 | PRPF8 0.0356 | PSMD7 -0.104 | UCHL1 -0.67 | UCHL3 -0.0928 | UCHL5 -0.311 | USP10 0.0849 | USP15 -0.244 | USP16 0.0424

O=C(CCl)N1CCN(C(=O)N2CCCCC2)CC1
active: OTUD6B -1.28 | OTUD7B -1.17 | UCHL1 -2.3
inactive: PRPF8 -0.0826 | PSMD7 -0.335 | UCHL3 -0.528 | UCHL5 -0.96 | USP10 -0.21 | USP15 -0.839 | USP16 0.0515

N#Cc1cnn(-c2ccccc2)c1NC(=O)CCl
active: OTUD7B -1.83 | UCHL1 -1.35
inactive: OTUD6B -0.394 | PRPF8 -0.0739 | PSMD7 -0.397 | UCHL3 0.168 | UCHL5 -0.235 | USP10 -0.0214 | USP15 -0.516 | USP16 -0.0136

From the supplement of paper PMC11732987, “Enantioselective OTUD7B fragment discovery through chemoproteomics screening and high-throughput optimisation” (Communications Chemistry, 2025)
